According to the supplement of paper PMC12669032:

Columns and labels:
Assay in all cases: growth AUC relative to DMSO control (median of replicates) (fraction); higher = more growth (less inhibition), active = hit call of the paper
Details in all cases: 20 µM; 24 h;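 active = AUC reduced over 20% with Padj below 0.05 in at least 2 of 3 replicates; inactive = otherwise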
[1] = tested on: Akkermansia muciniphila
In short: (§1)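 Gut bacterial monocultures were grown anaerobically at 37 °C in mGAM from a starting OD600 of 0.05 with 20 µM compound (1% DMSO), in round-bottom 96-well plates under pierced gas-permeable seals, and OD600 was read hourly for 24 h. With the minimum OD set to 0, area under the growth curve was normalised to the plate median of solvent-only wells, or to row and column medians on the industrial chemical plate. Each value is the median of three biological replicates grown on separate days.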

[2] = tested on: Bacteroides caccae
In short: as §1

[3] = tested on: Bacteroides clarus
In short: as §1

[4] = tested on: Bacteroides dorei
In short: as §1

[5] = tested on: Bacteroides stercoris
In short: as §1

[6] = tested on: Bacteroides thetaiotaomicron
In short: as §1

[7] = tested on: Bacteroides uniformis
In short: as §1

[8] = tested on: Bifidobacterium longum subsp. longum
In short: as §1

[9] = tested on: Clostridium difficile
In short: as §1

[10] = tested on: Collinsella aerofaciens
In short: as §1

Measured: growth AUC

S=C([S-])NCCNC(=S)[S-].[Mn+2]
inactive: [1] 0.999 | [2] 1.01 | [3] 1.13 | [4] 0.979 | [5] 1.1 | [6] 1.03 | [7] 0.991 | [8] 0.996 | [9] 0.977 | [10] 1

COCCOc1ccccc1S(=O)(=O)NC(=O)Nc1nc(OC)nc(OC)n1
inactive: [1] 1.03 | [2] 0.976 | [3] 0.97 | [4] 0.962 | [5] 0.92 | [6] 1 | [7] 1.02 | [8] 1.06 | [9] 0.984 | [10] 0.908

CCOC(=O)c1nc(C(Cl)(Cl)Cl)n(-c2ccc(Cl)cc2Cl)n1
inactive: [1] 0.908 | [2] 1 | [3] 1 | [4] 0.99 | [5] 0.861 | [6] 0.966 | [7] 0.968 | [8] 0.983 | [9] 0.983 | [10] 0.952

CCCCC(CC)COC(=O)COc1cc(Cl)c(Cl)cc1Cl (stereo not given)
inactive: [1] 0.936 | [2] 0.97 | [3] 0.93 | [4] 0.984 | [5] 1.03 | [6] 0.987 | [7] 0.993 | [8] 0.807 | [9] 0.999 | [10] 0.948

CCc1cccc(C)c1NC(=O)C(=O)O
inactive: [1] 0.965 | [2] 1.01 | [3] 0.999 | [4] 1 | [5] 0.999 | [6] 0.942 | [7] 1 | [8] 1.02 | [9] 0.972 | [10] 0.983

COc1cc(OC)nc(Sc2cccc3c2C(=O)OC3C)n1 (stereo not given)
inactive: [1] 0.871 | [2] 1.01 | [3] 0.989 | [4] 1.04 | [5] 1.06 | [6] 0.974 | [7] 0.97 | [8] 0.974 | [9] 0.998 | [10] 1.03

CCOC(=O)C1=NN(c2ccc(Cl)cc2Cl)C(C)(C(=O)OCC)C1 (stereo not given)
inactive: [1] 0.965 | [2] 0.979 | [3] 0.932 | [4] 1.02 | [5] 0.933 | [6] 0.92 | [7] 0.95 | [8] 0.931 | [9] 1.03 | [10] 1.01

CCCCCCCC(=O)Oc1c(Br)cc(C#N)cc1Br
inactive: [1] 1.06 | [2] 0.934 | [3] 0.959 | [4] 1.04 | [5] 0.842 | [6] 1.04 | [7] 0.983 | [8] 1.06 | [9] 1.02 | [10] 0.971

CCNc1nc(Cl)nc(N(CC)CC)n1
inactive: [1] 1.06 | [2] 0.995 | [3] 1.01 | [4] 0.986 | [5] 1.01 | [6] 0.977 | [7] 0.951 | [8] 1.02 | [9] 1.02 | [10] 1.03

COC(=O)c1ccc(C(F)(F)F)nc1S(=O)(=O)[N-]C(=O)Nc1nc(OC)cc(OC)n1.[Na+]
inactive: [1] 0.963 | [2] 1.01 | [3] 0.997 | [4] 1.01 | [5] 0.908 | [6] 0.993 | [7] 0.978 | [8] 0.938 | [9] 1.05 | [10] 1.03
